We go through 87 sequences from publication PMC10668032, “Altered binding affinity of SIX1-Q177R correlates with enhanced WNT5A and WNT pathway effector expression in Wilms tumor”.

Over roughly 33,000 sequences, “e-score” has its median near -0.053; the highest 2% begin near 0.38. For the sample, the highest values were picked, then their nearest neighbours and some sequences at random.

This test addresses T1, SIX1 homeodomain (reference allele) (human, UniProt Q15475 108-198).
T1 sequence: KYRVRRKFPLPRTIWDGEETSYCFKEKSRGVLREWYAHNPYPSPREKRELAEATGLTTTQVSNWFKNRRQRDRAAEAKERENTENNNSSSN
Kind of test: universal protein binding microarray; Universal all-10-mer PBM (8x60K, AMADID 030236), 300 nM GST-tagged protein, Alexa Fluor 488 anti-GST; buffer, salt, pH and temperature not stated (as in Berger); high values mean tight binding. Particulars: protein: ivt; tags: N-terminal GST; dsDNA, one strand shown. The method in brief: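 GST-tagged homeodomains were made by in vitro transcription/translation and quantified by anti-GST western blot against a recombinant GST standard curve. They were applied in duplicate at 300 nM final concentration to universal 'all 10-mer' protein binding microarrays (8×60K format). Binding was quantified as 8-mer E-scores with the Universal PBM Analysis Suite.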
For the sequence CGGTGTTA, the binding signal is 0.312 ± 0.0102 E-score.

As for AGATTGAT, the binding signal was determined as 0.221 ± 0.0674 E-score.

On to CTCATATC, for which the binding signal was determined as 0.31 ± 0.0778 E-score.

With ATCTGAAC, the binding signal was determined as 0.179 ± 0.00772 E-score.

Consider ATCCGATG, for which the binding signal was determined as 0.253 ± 0.0575 E-score.

Regarding ATCATCCG, the binding signal was determined as 0.348 ± 0.0124 E-score.

With ATCTCCCA, the binding signal is 0.238 ± 0.0314 E-score.

With AAGCCGAT, the binding signal was found to be 0.211 ± 0.0118 E-score.

Turning to ATACGTCA, the binding signal was found to be 0.196 ± 0.0392 E-score.

Consider ATCCCGAA, for which the binding signal came to 0.252 ± 0.0478 E-score.

In the case of ACACCACT, the binding signal was 0.378 ± 0.0238 E-score.

Consider ATCTATTC, for which the binding signal turned out to be 0.24 ± 0.00333 E-score.

For CAGGATCA, the binding signal is 0.386 ± 0.00253 E-score.

Turning to ATCGCACG, the binding signal is 0.2071 ± 0.000375 E-score.

Regarding ATCACCCC, the binding signal was determined as 0.302 ± 0.0208 E-score.

On to ATACGAAG, for which the binding signal is 0.199 ± 0.0115 E-score.

For GTGTCATA, the binding signal was 0.369 ± 0.0321 E-score.

Take ATCTTGTC: the binding signal stood at 0.153 ± 0.0184 E-score.

For the sequence CGTATAAA, the binding signal stood at 0.219 ± 0.0801 E-score.

On to CCATATTA, for which the binding signal was 0.265 ± 0.0697 E-score.

Consider CTGTGATC, for which the binding signal worked out at 0.328 ± 0.00414 E-score.

Turning to CATGTATC, the binding signal was 0.403 ± 0.00743 E-score.

With ATGGATAC, the binding signal stood at 0.447 ± 0.0217 E-score.

For the sequence GATCACTA, the binding signal was found to be 0.371 ± 0.0113 E-score.

Regarding GACGTATA, the binding signal came to 0.213 ± 0.108 E-score.

Consider AGCTATAT, for which the binding signal came to 0.2 ± 0.0474 E-score.

For ATACTTTA, the binding signal came out at 0.261 ± 0.0614 E-score.

Consider TATATCCA, for which the binding signal came to 0.335 ± 0.0312 E-score.

As to GAATAATA, the binding signal was 0.226 ± 0.111 E-score.

For CCCTCATC, the binding signal is 0.176 ± 0.0843 E-score.

As for ACCCATCT, the binding signal was determined as 0.204 ± 0.0603 E-score.

As for CGATACTC, the binding signal amounted to 0.45435 ± 0.000368 E-score.

With GCTACCCC, the binding signal is 0.158 ± 0.092 E-score.

On to AAGAATAC, for which the binding signal came to 0.214 ± 0.0706 E-score.

Consider CTAGATAG, for which the binding signal was found to be 0.197 ± 0.0328 E-score.

ATCCGGTA: the binding signal is 0.318 ± 0.0245 E-score.

With ATCCCGAG, the binding signal worked out at 0.257 ± 0.025 E-score.

With ATATCATG, the binding signal worked out at 0.458 ± 0.0133 E-score.

In the case of ATACTCGC, the binding signal came out at 0.34 ± 0.069 E-score.

Consider TAGGGAGA, for which the binding signal came out at 0.177 ± 0.0683 E-score.

As to AGATAGTA, the binding signal was found to be 0.24 ± 0.0305 E-score.

Regarding TAGGCGAA, the binding signal was determined as 0.164 ± 0.00529 E-score.

As for CAGATAGC, the binding signal stood at 0.171 ± 0.0462 E-score.

On to CCATACAC, for which the binding signal was determined as 0.174 ± 0.121 E-score.

On to GGACACCA, for which the binding signal was 0.3862 ± 0.00187 E-score.

On to GGATCCAC, for which the binding signal stood at 0.317 ± 0.0719 E-score.

Regarding TATCGCGA, the binding signal was determined as 0.395 ± 0.0175 E-score.

AGTCTGAT: the binding signal is 0.19 ± 0.0144 E-score.

With AGGATAAT, the binding signal was 0.295 ± 0.036 E-score.

On to ATATGGCA, for which the binding signal came out at 0.204 ± 0.0271 E-score.

For the sequence GAATACGA, the binding signal was determined as 0.24 ± 0.0047 E-score.

Regarding AATGGGAT, the binding signal was found to be 0.213 ± 0.0227 E-score.

Take GATGTATA: the binding signal is 0.306 ± 0.0136 E-score.

As for CAAGATCA, the binding signal was found to be 0.242 ± 0.0215 E-score.

As for ATACCGCC, the binding signal came to 0.418 ± 0.0211 E-score.

On to AAGGGTGT, for which the binding signal is 0.32 ± 0.00631 E-score.

Consider ATAGCACA, for which the binding signal was 0.169 ± 0.00707 E-score.

As for AATTGATA, the binding signal turned out to be 0.344 ± 0.0859 E-score.

For AGAGATAC, the binding signal stood at 0.38 ± 0.00418 E-score.

ATCCCCCC: the binding signal came out at 0.423 ± 0.0283 E-score.

As for ATACAACG, the binding signal is 0.152 ± 0.0326 E-score.

Turning to AGTGTATA, the binding signal came to 0.291 ± 0.0334 E-score.

On to AAATACCG, for which the binding signal turned out to be 0.178 ± 0.0267 E-score.

With TCGGATAA, the binding signal stood at 0.336 ± 0.0635 E-score.

On to ATACCAGG, for which the binding signal was found to be 0.3772 ± 0.00332 E-score.

Turning to AATACCCG, the binding signal was determined as 0.293 ± 0.0206 E-score.

Regarding GTGGATCA, the binding signal was 0.4 ± 0.0347 E-score.

Regarding CAACACCG, the binding signal amounted to 0.268 ± 0.021 E-score.

Consider AAGTATAT, for which the binding signal was determined as 0.184 ± 0.103 E-score.

Turning to AGATGGAT, the binding signal was found to be 0.328 ± 0.00364 E-score.

As for GCTATCGA, the binding signal came out at 0.253 ± 0.0112 E-score.

For GCATATCC, the binding signal was 0.391 ± 0.00731 E-score.

As to ATATAGCC, the binding signal was found to be 0.25 ± 0.032 E-score.

Regarding CTATGATA, the binding signal worked out at 0.394 ± 0.0185 E-score.

On to GGTTCATA, for which the binding signal worked out at 0.154 ± 0.00678 E-score.

Consider AGATATCG, for which the binding signal worked out at 0.434 ± 0.0383 E-score.

GGTATTGA: the binding signal came out at 0.3862 ± 0.0022 E-score.

As for CCGTGATC, the binding signal was determined as 0.364 ± 0.0193 E-score.

GACATATA: the binding signal was determined as 0.226 ± 0.0783 E-score.

With GATCCGTA, the binding signal worked out at 0.383 ± 0.00781 E-score.

For ACACCCAT, the binding signal was found to be 0.271 ± 0.0323 E-score.

Consider CAATACCG, for which the binding signal worked out at 0.354 ± 0.0156 E-score.

In the case of AGCGGATG, the binding signal is 0.154 ± 0.049 E-score.

For the sequence CGGTTATC, the binding signal is 0.309 ± 0.0176 E-score.

Regarding ATACTGGA, the binding signal was 0.325 ± 0.00489 E-score.

Turning to ACTGATAT, the binding signal stood at 0.442 ± 0.0273 E-score.

In the case of ATATGATC, the binding signal came out at 0.378 ± 0.0179 E-score.
